Source: PubChem (National Center for Advancing Translational Sciences (NCATS))
KDM5B inh: blocks human KDM5B histone demethylase activity | KDM5B demethylase, FDH-coupled NADH fluorescence (FDH is formaldehyde dehydrogenase) | Potency, µM (top dose mostly 57.7 µM), hits mostly inhibitors | 2.6% of 220,000 active | Q9UGL1 | AID 1347165; active = well fitted inhibition curve with a large enough effect; note: nearly all actives have a fitted effect of over 70% in size
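Measured: NADH fluorescence change, 30 min, RT. System: KDM5BΔAP 200 nM final, H3K4me3 peptide, α-KG, Fe(II), ascorbate, NAD⁺ plus FDH, pH 7.5 HEPES. Compounds: titrated, 10 min pre-incubation with enzyme.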
A number is an active result; n = inactive. The sample as a whole holds a higher share of hits than the screen did.

SMILES | KDM5B inh
COc1ccc(-c2noc([C@@H]3CCCN3C(=O)c3cccc(C)c3)n2)cc1OC | n
Cc1cc(CSc2nnc(-c3ccc(Cl)cc3)n2Cc2ccco2)no1 | n
Cc1cnc(CC2CCN(S(=O)(=O)c3ccccc3)C2)n1C(C)C (stereo not given) | n
COC(=O)c1cn([C@H]2CO[C@H]3[C@@H]2OC[C@@H]3NC(=O)COc2ccccc2)nn1 | n
O=C(c1ccoc1)N1CCCn2cc(-c3ccccc3F)nc21 | n
C=CCCC(=O)N1CCN(C(=O)c2ccc(C(F)(F)F)cc2)CC1 | n
COc1ccc(C[C@@H]2NC(=O)[C@H]3CN(C(=O)c4ccc(N(C)C)cc4)CCN3C2=O)cc1 | n
CCc1nc2ccccc2c(C(=O)OCC(=O)NC(=O)NCc2ccccc2)c1C | n
O=C(CCc1ccnc(N2CCCC2)c1)N1CCN(c2cccc(Cl)c2)CC1 | 22µM
Cn1ncc2c(C(=O)NCc3ccc(F)cc3)cc(-c3ccc([S+](C)(=O)[O-])cc3)nc21 | 50µM
CNC(=O)c1ccc2nc(CCc3ccccc3)oc2c1 | n
COCCn1c(CCC(=O)Nc2cc(F)ccc2C)nc2c1c(=O)[nH]c(=O)n2CC(C)C | n
O=C(NCc1ccccc1OC(F)F)c1ccc(-n2cnnn2)cc1 | n
COc1ccc(-c2ccc3ncc(Nc4ccc5c(c4)OCO5)n3n2)cn1 | n
N#CC1=C(SCc2ccccc2Br)NC(=O)C(C#N)C12CCCCC2 (stereo not given) | n
COCCOc1ncccc1-c1noc([C@@H]2CCCN2Cc2cccc(C#N)c2)n1 | n
CC(C)(C)OC(=O)Nc1ccc(CC(=O)N2CCCC2c2ccsc2)cc1 (stereo not given) | n
COc1ccccc1CN1CC2(C1)C(=O)N(Cc1ccccc1)C(=O)[C@@H]1C[C@@H](O)CN12 | n
Fc1ccc2cnc(N3CCC(N[C@H]4C[C@@H]5OCC[C@H]45)CC3)nc2c1 | 25µM
Cc1nn(CC(=O)NC(C)(C)C)c(C)c1S(=O)(=O)N1CCCC(C(=O)N2CCN(C)CC2)C1 (stereo not given) | n
COC(=O)[C@@H]1Cc2c([nH]c3ccccc23)[C@H]2C[C@@H](NCCNC(C)=O)C[C@@H](c3ccc(C(F)(F)F)cc3)N21 | n
Cc1noc(-c2cn(C3CCCN(C(=O)c4cccc5[nH]ccc45)C3)nn2)n1 (stereo not given) | 20µM
COc1ncccc1-c1cnc2[nH]cc(CC(=O)Nc3cccc(Cl)c3)c2c1 | 32µM
CCn1nccc1C(=O)N1CCN(c2cc(-c3ccccc3)[nH]n2)CC1 | n
Cc1cc(C(=O)OCC(=O)Nc2c(C)cccc2C)c2ccccc2n1 | n
SMILES | KDM5B inh
COC(=O)NC1CCN(c2nc3ncccc3o2)CC1 | 35µM
Cc1ccc(CNC(=O)CCc2ccnc(N3CCCC3)c2)cc1 | 32µM
CSc1ccccc1C(=O)Nc1ccc2c(c1)OCCCO2 | n
O=c1c2nc(-c3ccc(F)cc3)ccc2ncn1Cc1ccccn1 | 32µM
Cc1ccc(C(=O)c2sc(Nc3cc(Cl)ccc3C)nc2N)cc1 | n
C=CCNC(=O)C1CC(=O)N(c2n[nH]c3cccc(F)c23)C1 (stereo not given) | n
Cc1ccc(NC(=O)C(C#N)C(=O)c2ccc(C(C)(C)C)cc2)cc1 (stereo not given) | n
Cc1ccc(-c2cc(C(=O)NC3CCCCC3C)c3ccccc3n2)cc1C (stereo not given) | n
CC(C)(C)c1cc(C=NCc2ccccc2)cc(C(C)(C)C)c1O | n
COc1ccc(Nc2ccc3c(n2)CN(Cc2ccccc2F)C(=O)CO3)cc1 | 35µM
CCC(=O)N1N=C(c2ccccc2NS(=O)(=O)c2ccccc2)CC1c1ccccc1 (stereo not given) | n
COc1ncccc1CNC(=O)c1ccc2c(c1)NC(=O)CS2 | n
O=C(NCc1ccc2c(c1)OCO2)c1nc(-c2cccc(C(F)(F)F)c2)c2cnccn12 | 28µM
CC(NC(=O)c1ccc2c(c1)OCO2)c1ccc2c(c1)CCC(=O)N2 (stereo not given) | n
CN1C[C@H](C(=O)N2CCN(c3ccccn3)CC2)C[C@H]1c1cccc(C(F)(F)F)c1 | 40µM
CC(C)NC(=O)C(C)Sc1nc2ccc(F)cc2c(=O)[nH]1 (stereo not given) | n
O=C(Nc1ccc(Cl)cc1)c1nc2c(o1)CCN(Cc1ccc3c(c1)CCO3)CC2 | 32µM
COc1ccc(C(=O)N2CCC(Cc3nc(-c4ccccc4)n[nH]3)CC2)cc1OC | n
O=C(CC12CC3CC(CC(Br)(C3)C1)C2)OCc1cc([N+](=O)[O-])cc2c1OCOC2 | n
COc1cccc(C(=O)N2CCC3(CC2)N=C(c2cccc(Br)c2)NO3)c1 | n
Cc1ccc2c(COC(=O)CCCN=C3NS(=O)(=O)c4ccccc43)cc(=O)oc2c1 | n
C/C(=N/Nc1ccc(S(N)(=O)=O)cc1[N+](=O)[O-])c1ccc2c(c1)Nc1ccccc1S2 | n
O=C(Nc1ccc(N2CCOCC2)cc1)C1(CCO)CCN(Cc2ccccc2)C1 (stereo not given) | n
Cc1ccc(-c2noc([C@@H]3CCCN3C(=O)c3cnccn3)n2)cc1 | n
Cc1cc(C)cc(NC(=O)COC(=O)c2cccc(S(=O)(=O)N3CCc4ccccc43)c2)c1 | n
SMILES | KDM5B inh
Cc1ccsc1CNC(=O)Cc1ccc(F)cc1 | n
c1cncc(CN2CCC[C@H]2c2nc(-c3ccnc(N4CCCC4)c3)no2)c1 | 35µM
Cc1cc(C(F)(F)F)nc(CNC(=O)c2ccc3cccc(F)c3n2)n1 | 22µM
CC(C)C1CN(c2cncc(C(=O)N3CCCC3)n2)CCC(=O)N1CC1CC1 (stereo not given) | 28µM
Cc1ccccc1-n1nnc(C(=O)NC2CCCC2)c1N | n
COc1cccc(F)c1-c1ncc2c(n1)OCCN(c1cccc(C(F)(F)F)c1)C2=O | n
Cc1ccc(C(=O)NCCn2ccn3nc(-c4ccc(C)cc4C)cc3c2=O)cc1 | n
Cc1ccccc1CC(=O)N1CCCn2cc(-c3cccc(C#N)c3)nc21 | 22.4µM
OCC1CCCCN1CCNc1nccc(-c2cccnc2)n1 (stereo not given) | 25.1µM
Cn1ccc(NC(=O)C2(C)COCc3cnc(Nc4ccccc4)nc32)n1 (stereo not given) | n
CCN1CCC(NC(=O)NCCc2cccc3cccnc23)CC1 | n
Cc1ccc(/C=C(/SCC(=O)O)c2nc3ccccc3s2)cc1C | n
O=C(Nc1ccc(Cl)cc1)N1CCn2c(nn(-c3ccc([N+](=O)[O-])cc3)c2=O)C1 | n
O=C(Nc1ccc(Cl)cc1C(F)(F)F)c1cc(I)ccc1Cl | n
CC(Cl)C(=O)Nc1ccccc1C(C)C (stereo not given) | n
Cc1cccc(O[C@H]2COCCN(Cc3cnn(C)c3)C2)n1 | n
O=C(Nc1ccccc1)c1nc2c(o1)CCN(Cc1ccc(F)c(Cl)c1)CC2 | 28µM
O=C(COc1ccc(F)cc1F)NC1CCCN(c2ncccn2)C1 (stereo not given) | n
CCCCC(=O)Nc1sccc1C#N | n
COc1ccc(C(=O)Nc2cc(C)c(O)c(-c3nc4ccccc4o3)c2)cc1 | n
NC(=O)c1cccc(CN2CCC3(Cc4ccccc4N(C(=O)c4ccc(Cl)cc4)C3)C2)c1 (stereo not given) | n
C/C(=N\NC(=O)c1cccs1)c1ccc(Cl)cc1 | n
CN(C)CCCn1c(=O)[nH]c(=O)c2c1ncn2C | n
CCN1CCN(c2ccc(NC(=O)c3cc(Cl)ccc3OC)cc2)CC1 | n
Oc1ccccc1C=NCCOCCN=Cc1ccccc1O | n
CN(CC(=O)C(C#N)c1ccccc1)C1CCCCC1 (stereo not given) | n
O=C1NC2(CCCC2)C(=O)N1Cc1coc(-c2ccc(Cl)cc2)n1 | n
CC[C@H](C)[C@H](N)C(N)=O | n
CC(C)(C)c1ccc(-c2cc(C[C@H]3CNCC[C@H]3CC(=O)NCc3cccs3)no2)cc1 | n
